Assay outcomes: PubChem, The Scripps Research Institute Molecular Screening Center
Rin1-Abl PPI inh – inhibitors of Rin1-Abl protein binding, primary screen, biochemical, TR-FRET. Tyrosine-protein kinase ABL1 (Homo sapiens) + Ras and Rab interactor 1 (Homo sapiens), …. inhibition, % at 7.35 µM. hit rate 0.4% among 360,000; in the data active = inhibition above about 5%, passing the limit was not always enough
PKA-R1A activ – activators of PKA-R1A holoenzyme, primary screen, biochemical, fluorescence polarization, Cy5-IP20, bovine R1A, mouse PKAc; cAMP-dependent protein kinase type I-alpha regulatory subunit (Bos taurus) + …; PKA-R1A dissociation; scaled: DMSO 0%, 113 µM cGMP 100%; activation, % at 11.4 µM; hit rate 0.083% among 340,000; AID 504707, 2011;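 active = percent activation above the mean of all tested compounds plus 3 SD, cut at about 19% in these data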;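 also: higher means more PKAc released from R1A so a rise in polarization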
IDE cell inh – human IDE inhibitors in live cells, primary screen, fluorescence polarization, HEK cells, FAbetaB substrate; Insulin-degrading enzyme (Homo sapiens), P14735; FAbetaB cleavage; inhibition, % at 5.59 µM; hit rate 0.41% among 320,000; AID 434962, 2010;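 active = percent inhibition above the average of all tested compounds plus 3 SD, set per screening campaign, cut at about 16% in these data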;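 also: IDE supplied by intact live HEK cells; FP after avidin binding of uncleaved biotin substrate so inhibition keeps polarization high; 0% = DMSO wells and 100% = 60 µM reference IDE inhibitor Ii1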
IDE act – human IDE activators in live cells, primary screen, fluorescence polarization, HEK cells, FAbeta-B substrate; Insulin-degrading enzyme (Homo sapiens), P14735; FAbeta-B cleavage; 0% vehicle, 100% cell-free pure enzyme wells; activation, % at 5.96 µM; hit rate 0.073% among 340,000; AID 493087, 2011;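 active = activation above the mean of all tested compounds plus 3 SD, set per screening campaign, cut at about 17% in these data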
E coli Lon inh – inhibitors of E. coli Lon protease, primary screen, biochemical, fluorescence polarization. P0A9M0. purified E. coli Lon protease. inhibition, % at 7.94 µM. hit rate 0.42% among 360,000; in the data active = inhibition above about 13%, passing the limit was not always enough;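 also: 0% = enzyme with probe and DMSO and 100% = no enzyme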
PKA-R2B act – activators of PKA-R2B holoenzyme, primary screen, biochemical, fluorescence polarization, Cy5-IP20, human. PKA-R2B holoenzyme dissociation; R2B truncated from residue 108, S112A mutant; 0% DMSO only, 100% 113 µM cGMP. activation, % at 11.4 µM. hit rate 0.079% among 340,000;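 active = activation above a cutoff set at the mean over all compounds plus 3 SD, cut at about 18% in these data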;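 also: higher means more holoenzyme dissociation and a rise in polarization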
Rin1 Abl conf – Rin1-Abl binding inhibitor retest, confirmation, biochemical, TR-FRET; shares compounds with Rin1-Abl PPI inh; purified proteins; inhibition, % at 7.35 µM; hit rate 49% among 1,300
GFP quencher – GFP fluorescence inhibitors and quenchers, artefact control for Rin1-Abl interaction inhibitor project, biochemical; shares compounds with Rin1-Abl PPI inh; AID 602125, 2011; hit rate 8.5% among 1,300; inhibition, % at 6.75 µM; inhibitors/quenchers counterscreen;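 also: ABL1-eGFP fusion protein alone without its partner RIN1-SBP; 0% = protein with vehicle and 100% = wells lacking protein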
GFP quench dose – GFP fluorescence inhibitors and quenchers, dose response, artefact control for Rin1-Abl interaction inhibitor project, biochemical; shares compounds with Rin1-Abl PPI inh; GFP fluorescence interference/quenching counterscreen; IC50, µM; 230 tested, under 10 active; AID 602182, 2012; call rule not given here;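 also: ABL1-eGFP fusion protein alone without its RIN1 binding partner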
Active calls of the source: *; nt = not tested or not shown. This is a sample that favours compounds with a hit; in the whole collection about 1.3% have one here. Rule as the data show it, unless noted: active = inhibition above about 6.5%; inactive = the rest.

SMILES	Rin1-Abl PPI inh	PKA-R1A activ	IDE cell inh	IDE act	E coli Lon inh	PKA-R2B act	Rin1 Abl conf	GFP quencher	others
CCN(CC)C(=O)CSc1nc(Cc2ccccc2)nc2ccccc12	24*	4	nt	2	-12	-1	21*	-1	GFP quench dose=>67
CC(=O)N1c2ccc(S(=O)(=O)N3CCC(C(=O)NCCc4ccc(Cl)cc4)CC3)cc2CC1C (stereo unspecified)	9.8*	-13	-2	3	2	-8	-1	-1
CCc1ccc(CN2CCC(Oc3ccc(C(=O)N4CCCCC4)cc3)CC2)cc1	10*	-2	nt	-3	-10	-8	3	-2
COc1ccc2nc(Nc3nc(C)c(CCC(C)C)c(=O)[nH]3)nc(C)c2c1	8.2*	-1	7	4	3	5	-4	-2
CC(C)c1cc(C(N)=O)c(NC(=O)c2cccc(COc3ccc(Cl)cc3)c2)s1	0	-2	7	5	-11	1	nt	nt
O=C(CN1CCN(C(=O)C2CCC2)CC1)Nc1ccc(F)cc1	3	-1	0	4	-4	-6	nt	nt
Cc1ccc(NC(=O)CSc2nc(N)c(-c3ccccc3)c(=O)[nH]2)cc1Cl	0	3	1	3	4	2	nt	nt
CCOC(=O)C1=CCC(c2ccccc2Cl)N(S(=O)(=O)c2ccc(C)cc2)C1 (stereo unspecified)	3	nt	nt	nt	-6	nt	nt	nt
COc1ccc(C2C3=C(CC(C)(C)CC3=O)Oc3ncn(CCCn4ccnc4)c(=N)c32)cc1 (stereo unspecified)	4.5*	-3	6	1	-2	-3	10*	0
Cc1ccc(NC(=O)CSc2nnc3n2CCCCC3)cc1	6.0*	6	1	-1	-2	-3	0	-2
CCCCOc1ccc(C2OC34CCCCC3C(C#N)(C#N)C2(C#N)C(=N)O4)cc1 (stereo unspecified)	-1	2	-2	0	27	2	nt	nt
O=c1cc2c(=O)oc3cc(O)c(O)oc3c2c(O)c1O	56*	2	nt	2	-6	11	51*	34*
CN(CCc1ccccc1)C(=O)c1ccc(NC(=O)Cc2ccc(NC(=O)C3CCN(C(=O)C4CC4)CC3)cc2)cc1	13*	-11	nt	4	5	-10	15*	-4
CCc1ccccc1-n1nnnc1SCC(=O)Nc1ccc(N2CCN(C)CC2)cc1	-2	-9	-4	-2	0	1	nt	nt
CC(Oc1cccc(Cl)c1)C(=O)Nc1nc(-c2ccccn2)cs1 (stereo unspecified)	7.1*	1	6	0	0	9	-1	1
CC(=O)NNc1cc(N2CCOCC2)nc(N2CCOCC2)n1	-1	6	8	1	-14	7	nt	nt
COc1ccc(CNC(=O)c2ccc(NC(=O)CC3SC(N4CCCC4)=NC3=O)cc2)cc1 (stereo unspecified)	7.8*	-4	0	-7	6	-1	7.5*	-1
